# The list is not random: actives were taken first. Their share in the collection is about 6.2%.
# Marburg entry inh = qHTS for inhibitors of binding or entry into cells for Marburg Virus | Marburg virus pseudotyped entry inhibition, cell reporter | Potency, µM (titrated, usually from 37.8 µM), for the others: at the top dose activity change, negative = inhibition, hits mostly inhibitors | 300,000 compounds, 1.8% hits | AID 540276, 2011; calls by dose curve; tested in HEK293 cells; note: potency is the fitted concentration of half-maximal effect
# FMDV antiviral = High Throughput Screening for Foot and Mouth Disease Virus Antivirals. FMDV antiviral cell-based qHTS. Potency, µM (doses to about 57.9 µM), for inactives: at the highest dose activity change, negative = inhibition, usual class: inhibitors. 410,000 compounds, 1.2% hits. AID 1159524, 2015; calls by dose curve; tested in HEK293T cells; note: read-out not given here; potency is the fitted concentration of half-maximal effect; nearly all actives have a fitted effect of over 45% in size
# HCMV inh = qHTS Assay for inhibitors of the human cytomegalovirus (HCMV); HFF cells, HCMV-luciferase reporter, 72 h; hits give low values; activity change, negative = inhibition, % at 57.5 µM; 410,000 compounds, 4.5% hits; in the data active = activity change below about -60%; inconclusive = no clear call, values can overlap the other calls; inactive = above about -39%
#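 Screen run at 2 compound doses on HFFs infected with reporter HCMV, MOI 1 PFU/cell. Luciferase activity from cell lysates at 72 h post infection gave inhibition relative to buffer-only and Salinomycin wells.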
# Lassa entry inh = qHTS for Inhibitors of binding or entry into cells for Lassa Virus. Lassa virus pseudotype entry inhibition, cell reporter. Potency, µM (highest dose often 37.9 µM), inactives show at the highest dose activity change, negative = inhibition, usual class: inhibitors. 300,000 compounds, 1.2% hits; calls by dose curve; tested in HEK293 cells; note: potency is the fitted concentration of half-maximal effect; nearly all actives have a fitted effect of over 50% in size
# An asterisk follows results filed as active; u = inconclusive; x = no result given; + = active, no number; ! = not active in a repeat; [ ] = dose if it differs, or a comment. % is set by controls: 0 for no effect and ±100 for the full control effect.
SMILES,Marburg entry inh,FMDV antiviral,HCMV inh,Lassa entry inh
O=[N+]([O-])c1ccc(OCc2cn([C@@H](CO)c3ccccc3)nn2)c(Br)c1,x,0%,8,x
Cc1cc(SCC(N)=O)nc(SCC(=O)c2ccccc2)n1,4%,-2%,28,6%
O=C(NC1=NCCS1)c1cccc(OC(F)F)c1,x,67%,80,x
CC(=O)c1ccc(NC(=O)C2CCCN(S(=O)(=O)c3ccc(Br)s3)C2)cc1 (stereo not drawn),4%[46.1 µM],-8%,7,4%[46.1 µM]
CCOC(=O)[C@]12CCC=C1N(Cc1ccc3c(c1)OCO3)C(=O)[C@H](CC(=O)NCc1cccc(C(F)(F)F)c1)C2,x,-19%,13,x
COc1ccc(S(=O)(=O)N2CC(O)CC2C(=O)Nc2cccnc2)cc1 (stereo not drawn),-1%[46.1 µM],-13%,0,15%
Cc1cc(C)cc(Oc2c(C(F)(F)F)oc3c(CN4CCCC(C)C4)c(O)ccc3c2=O)c1 (stereo not drawn),-5%[46.1 µM],1%,19,1%[46.1 µM]
COc1ccc(N(CC(=O)Nc2ccc(OC)cc2OC)S(=O)(=O)c2ccccc2)cc1,u,-3%,-65*,u
C=CCOc1ccc(/C=C(\C#N)C(=O)Nc2ccccn2)cc1OC,6%[46.1 µM],13%,-5,9%
C=CCn1c(=NC(=O)CN2C(=O)CCC2=O)sc2cc(S(N)(=O)=O)ccc21,8%,-12%,-6,-5%
Nc1nc(-c2ccc(Br)cc2)cs1,7%,-6%,4,u
COc1cc(NC(=O)CSc2ncccc2C(=O)OC(C)C)cc(OC)c1,-26%,-25%,-108*!,1%[46.1 µM]
Cc1ccc(Sc2ccc([N+](=O)[O-])cc2[N+](=O)[O-])nc1,u,u,4,u
CC(=O)N1/C(=C/c2ccc(N(C)C)cc2)C(=O)c2ccccc21,13µM*,20µM*,7,u
COc1ccc(CNC(=O)c2c(N)n(CCCN3CCOCC3)c3nc4ccccc4nc23)cc1,16µM*,u,-26,23µM*
CN(C)c1ccc(CNc2ncc(Br)cc2Br)cc1,-19%,24%,-6,6%
CCCSc1ncc(Cl)c(C(=O)N(Cc2ccccc2)c2ccc(OC)cc2)n1,u,u,-75*,-14%[46.1 µM]
O=C(COc1ccc(Cl)cc1Cl)NC(=S)Nc1ccc(CN2CCOCC2)cc1,-14%,28µM*,-2,0%
Cc1cc(C(=O)CSc2nnc3ccccn23)c(C)n1-c1ccccc1,0.32µM*,3.2µM*,-72*,0.89µM*
CC(C)c1ccc(C2CC(=O)c3cnc(N4CCc5ccccc5C4)nc3C2)cc1 (stereo not drawn),12%,9%,12,-14%
COC(=O)c1ccccc1S(=O)(=O)Nc1ccc2cn[nH]c2c1,-14%[46.1 µM],20%,61,8%
O=C1Nc2cc(C(=O)NCCN3CCCCCC3)ccc2S/C1=C\c1ccccc1,x,-21%,-100*,x
CCOC(=O)CC(NS(=O)(=O)c1cc(-c2cc(C)no2)ccc1C)c1ccc(C)cc1 (stereo not drawn),x,40%,-34,u
Cc1ccccc1C(=O)N1CCC(C(=O)N2CCN(Cc3ccc4c(c3)OCO4)CC2)CC1,-16%,u,-102*,11%
O=C(NNC(=O)OCc1ccccc1)OCc1ccccc1,u,18%,-99*,u
SMILES,Marburg entry inh,FMDV antiviral,HCMV inh,Lassa entry inh
O=C(CCn1c(=O)c2cccn2c2ccc(F)cc21)NCc1cccc(F)c1,x,-27%,-30,x
CCc1cccc(NC(=O)c2cc3c(=O)[nH]c4ccccc4c3n2C)c1,5%[46.1 µM],u,-66*,-15%[46.1 µM]
COc1ccc(CN(C)C(=O)c2ccc(Oc3ccccc3)cc2)cc1F,u,-10%,10,u
CCCCC1(Cc2ccc([N+](=O)[O-])cc2)C(=O)N(c2ccccc2)N(c2ccccc2)C1=O,7.9µM*,u,-98*,u
Cc1nc(SCc2ccc(F)cc2)c2oc3ccccc3c2n1,16%[46.1 µM],6%,-16,-20%
COc1ccc(C(=O)NCCc2csc(-c3ccc(Cl)cc3)n2)cc1,x,-1%,u,2%[46.1 µM]
Cc1ccc(NN2C(=O)C=C(c3ccccc3)C2=O)cc1,11µM*,20µM*,5,u
COc1cc(C2CC(=O)c3c([nH]c(C(=O)OC4CCCC4)c3C)C2)cc(OC)c1OC (stereo not drawn),u,u,-98*,u
Cc1nn(C)c(C)c1Nc1ccc(N2C(=O)C3C4C=CC(C4)C3C2=O)cc1[N+](=O)[O-] (stereo not drawn),u,-2%,0,-25%[46.1 µM]
CCn1c(CSc2nnc(-c3ccc4c(c3)OCO4)o2)nc2cc(S(=O)(=O)N(C)C)ccc21,-21%,u,-82*,-8%
O=C(O)Cn1ncc2ccccc2c1=O,-23%[46.1 µM],3%,-6,-1%
Cc1nn(S(=O)(=O)c2ccccc2)c(C)c1Sc1ccc([N+](=O)[O-])cc1,u,x,-85*,-13%
COc1cc(CNCCc2ccc(S(N)(=O)=O)cc2)ccc1OCc1ccc(Cl)cc1,u,u,-93*,u
CC(=O)O[C@H]1C(=O)[C@@]2(C)[C@H]([C@H](OC(=O)c3ccccc3)[C@]3(O)C[C@H](OC(=O)[C@H](O)C(NC(=O)c4ccccc4)c4ccccc4)C(C)=C1C3(C)C)[C@]1(OC(C)=O)CO[C@@H]1C[C@@H]2O (stereo partly drawn),x,-29%,-83*,x
O=C(O)c1cc(-c2cc(C(=O)O)c3ccccc3n2)ccc1O,u,-18%,1,9%[46.1 µM]
COc1cc2nc(/C=C/c3cc(OC)c(OC)c(OC)c3)sc2cc1SC,7.1µM*,-19%,-32,u
N#CC1=C2SCN(c3ccc(F)cc3)CN2C(=O)CC1c1cccc(F)c1 (stereo not drawn),x,-2%,-93*,x
COc1ccc(-n2nc([N+](=O)[O-])c(=NCc3cccnc3)n2O)cc1,u,14%,10,u
CCN(CC)CCNc1ccc(CO)c2oc3cc(Cl)ccc3c(=O)c12,x,-17%,-28,x
N#Cc1ccc2nc(-c3ccc(CN4CCC(n5cc(-c6ccccc6)[nH]c5=O)CC4)cc3)c(-c3ccccc3)nc2c1,x,x,-99*,x
CCCCNC(=O)c1ccc2c(c1)S(=O)(=O)c1ccccc1C2=O,u,-4%,-18,u
Cc1ccc(C)c(Cn2c3ccccc3c3cnn(CC(=O)N4CCCCC4)c(=O)c32)c1,11%[46.1 µM],-6%,-3,-14%[46.1 µM]
Cc1ccc(NC(=O)/C(C#N)=C/c2cc(C)n(-c3ccc(Br)cc3)c2C)cc1C,x,u,-108*,10%[46.1 µM]
CCOC(=O)N1CCN(C(=O)CCN2C(=O)COc3ccccc32)CC1,13%,11%,-62*,8%
Cc1cc(-c2ccc(C)c(S(=O)(=O)N(Cc3cccs3)C(C)C)c2)on1,x,0%,-77*,-30%[46.1 µM]
SMILES,Marburg entry inh,FMDV antiviral,HCMV inh,Lassa entry inh
O=C1CC(c2ccc(S(=O)(=O)Nc3cc(C(F)(F)F)cc(C(F)(F)F)c3)cc2)CN1 (stereo not drawn),9%,13%,56,-9%
CCn1c(SCc2nc3ccccc3[nH]2)nnc1-c1ccc(OC)cc1,-11%,u,-73*,-3%
CC(=O)Nc1nc(COc2ccccc2)cs1,4%,0%,100,0%
Oc1ccccc1Oc1ncc(Br)c(N2CCOCC2)n1,-16%,-29%,39,18%
O=C(CCCN1C(=O)/C(=C/c2cccs2)SC1=S)NNC(=O)c1cccnc1,x,2%,u,x
CN1/C(=C\C=N\O)C(C)(C)c2ccccc21,-2%[46.1 µM],-6%,2,u
COc1ccc(NC(=O)CN2C(=O)/C(=C3\SC(=S)N(C4CCS(=O)(=O)C4)C3=O)c3ccccc32)cc1 (stereo not drawn),u,u,-4,-22%[46.1 µM]
COc1cccc(CN(CC(=O)NC2CCCC2)C(=O)CCC(=O)Nc2cc(C)on2)c1,-11%,-13%,-81*,3%
CCc1cccc(NC(=O)C2CCN(S(=O)(=O)c3cccc(-c4noc(C)n4)c3)CC2)c1,x,-31%,-61*,u
Nc1ccc(N2CCN(CCCCN3C(=O)C4CCCN4C3=O)CC2)cc1 (stereo not drawn),3.2µM*,-20%,-11,14%

# High-throughput results as filed in PubChem.
